Screens (PubChem BioAssay)
Hits are enriched below; roughly 1.9% of the tested compounds scored in any of these assays.
PME-1 primary – PME-1 (human) inhibition. AID 2130. Q9Y570. inhibition, % at 5.9 µM. recombinant PME-1, FP-Rh probe fluorescence polarization. 320,000 compounds, 0.53% hits;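 active = inhibition above the campaign mean of all compounds plus 3 SD, cut at about 26% in these data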;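 also: competitive labeling of PME-1 active site by serine hydrolase directed probe; 0% = PME-1 with DMSO and 100% = wells lacking PME-1 enzyme; inhibitors block probe labeling so polarization falls and inhibition rises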
LYPLA1 inh – blocks human lysophospholipase 1, a PME1 counter-screen. inhibition, % at 5.9 µM. 320,000 compounds, 0.16% hits. O75608. recombinant LYPLA1, FP-Rh probe fluorescence polarization. AID 2174;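 active = inhibition above the mean of all tested compounds plus 3 SD, set per campaign, cut at about 14% in these data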;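 also: inhibitors block serine hydrolase probe labeling of LYPLA1 so polarization falls; 0% = enzyme with DMSO and 100% = wells lacking LYPLA1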
PREPL inhibitor – human PREPL enzyme inhibition | Q4J6C6 | recombinant PREPL, fluorescence polarization activity-based probe | inhibition, % at 5.96 µM | 320,000 compounds, 0.68% hits | AID 2751;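 also: 0% = enzyme with DMSO and 100% = wells lacking enzyme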
Fam108B inh – blocks mouse Fam108B hydrolase in RBBP9 counter-screen; inhibition, % at 9.51 µM; recombinant Fam108B, FP-Rh probe fluorescence polarization; 300,000 compounds, 0.33% hits; AID 1947;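 active = inhibition above the screen mean inhibition plus 3 SD, computed separately per campaign, cut at about 18% in these data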;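 also: inhibitors lower polarization as less probe binds the enzyme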
LYPLA2 counter – LYPLA2 (human) inhibition in PME1 counter-screen. O95372. recombinant LYPLA2, FP-Rh probe fluorescence polarization. inhibition, % at 5.9 µM. 320,000 compounds, 0.38% hits. AID 2177;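 active = inhibition above the screen-wide mean plus 3 SD, limit set per campaign, cut at about 26% in these data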;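 also: 0% = LYPLA2 with DMSO and 100% = wells lacking LYPLA2 enzyme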
Target sequence (O95372 whole entry, looked up): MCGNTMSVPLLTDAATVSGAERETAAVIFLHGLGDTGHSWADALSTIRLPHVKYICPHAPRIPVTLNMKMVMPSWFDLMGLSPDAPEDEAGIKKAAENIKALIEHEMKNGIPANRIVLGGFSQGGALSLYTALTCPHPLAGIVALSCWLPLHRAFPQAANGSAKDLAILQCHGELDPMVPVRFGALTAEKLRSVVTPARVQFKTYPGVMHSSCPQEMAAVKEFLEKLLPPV
GSTO1 inh – blocks human GSTO1 in RBBP9 counter-screen | 300,000 compounds, 1.1% hits | recombinant GSTO1, activity-based probe fluorescence polarization | P78417 | inhibition, % at 5.96 µM;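 active = inhibition above the campaign mean inhibition plus 3 SD, cut at about 35% in these data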;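 also: 0% = GSTO1-1 with DMSO and 100% = wells lacking GSTO1-1 enzyme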
Target sequence (P78417 whole entry, looked up): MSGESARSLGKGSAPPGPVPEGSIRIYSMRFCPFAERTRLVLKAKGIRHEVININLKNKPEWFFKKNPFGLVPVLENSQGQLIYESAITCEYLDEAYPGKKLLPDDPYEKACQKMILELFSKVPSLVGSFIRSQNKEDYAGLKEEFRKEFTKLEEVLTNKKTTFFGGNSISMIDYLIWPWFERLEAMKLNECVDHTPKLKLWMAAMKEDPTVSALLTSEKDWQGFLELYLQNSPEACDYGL
LYPLA1 confirm – LYPLA1 (human) inhibition, confirmation counter-screen. inhibition, % at 5.9 µM. shares compounds with LYPLA1 inh. recombinant LYPLA1, FP-Rh probe fluorescence polarization. 480 compounds, 69% hits;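 active = mean inhibition across replicates above the hit cutoff set in the primary screen, cut at about 15% in these data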;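 also: loss of FP-Rh probe labeling of LYPLA1 seen as lower polarization; 0% = LYPLA1 with DMSO and 100% = wells lacking LYPLA1 enzyme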
LYPLA2 conf – counter-screen for PME1 inhibitors: confirmation of human LYPLA2 inhibitors. recombinant LYPLA2, FP-Rh probe fluorescence polarization. shares compounds with LYPLA2 counter. inhibition, % at 5.9 µM. 1,100 compounds, 72% hits. AID 2232;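 active = mean inhibition across replicates above the hit cutoff set in the primary screen, cut at about 26% in these data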;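 also: blocked labeling of the enzyme by serine hydrolase FP-Rh probe lowers polarization; 0% = enzyme with DMSO and 100% = wells lacking LYPLA2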
LYPLA2 ABPP – blocks human acyl-protein thioesterase 2 in gel ABPP; shares compounds with LYPLA2 counter; rhLYPLA2 in mouse brain proteome, gel ABPP FP-Rh; inhibition, % at 20 µM; 150 compounds, 30% hits;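 active = inhibition of LYPLA2 enzyme probe labeling above about 50%, limit read from the data; inactive = inhibition below that limit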;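 also: loss of FP-Rh probe labeling of the LYPLA2 gel band measured as band density; 0% = DMSO only control band and 100% = blank gel background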
PREPL inh cf – confirmation of human PREPL enzyme inhibitors. shares compounds with PREPL inhibitor. recombinant PREPL, fluorescence polarization activity probe. inhibition, % at 5.96 µM. 2,000 compounds, 67% hits. AID 2803;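 also: 0% = protein with DMSO and 100% = wells lacking protein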
An asterisk follows results filed as active; x = no result shown. Rule as the data show it, unless noted: active = inhibition above about 43%; inactive = the rest.

SMILES	PME-1 primary	LYPLA1 inh	PREPL inhibitor	Fam108B inh	LYPLA2 counter	GSTO1 inh	PREPL inh cf	others
CC(C)Nc1ccc(Nc2ccccc2)cc1	2	2	77*	-1	11	28	55*
CCN(CC)P(=O)(NC(=O)C(Cl)(Cl)Cl)N(CC)CC.[Cl-].[Cl-].[Cl-].[Nd+3]	-3	1	-7	1	4	3	x
Nc1c(C(=O)NCCN2CCOCC2)c2nc3ccccc3nc2n1Cc1ccccc1	4	-4	19	-5	-7	4	x
CCN(CC)C(=O)c1ccc(NC(=O)c2cccc(S(=O)(=O)N3CCN(Cc4ccccc4)CC3)c2)cc1	-3	-6	1	-1	-2	-11	x
COc1ccc(CNC(=O)C(NC(C)=O)C(C)C)cc1OC (stereo not drawn)	-2	3	-1	6	-1	4	x
O=C(COc1ccc(Cl)cc1)N1CCN(C/C=C/c2ccccc2)CC1	1	26*	-5	1	70*	11	x	LYPLA1 confirm=24*;LYPLA2 conf=77*
C=CCn1c(O)c(C(CC)=NCCc2c[nH]c3ccccc23)c(=O)[nH]c1=O	2	-3	49*	2	6	-9	52*
O=c1cc(C(F)(F)F)c2cc3c4c(c2o1)CCCN4CCC3	16	18*	56*	12	17	14	55*	LYPLA1 confirm=9
O=[N+]([O-])c1ccc(NCc2ccc(Cl)cc2)c2ccncc12	7	3	35	5	33*	3	x	LYPLA2 conf=52*;LYPLA2 ABPP=49
NCCCCCC(=O)OC1N=C(c2ccccc2Cl)c2cc(Br)ccc2NC1=O (stereo not drawn)	-1	-4	59*	2	-2	3	46*
O=C(COc1ccc2ccccc2c1)N1CCN(CC2CC3C=CC2C3)CC1 (stereo not drawn)	1	20*	29	1	26*	-8	x	LYPLA1 confirm=34*;LYPLA2 conf=25
C=CCn1c(O)c(C(CC)=NCCc2ccccc2)c(=O)[nH]c1=O	-1	2	19	-1	7	0	x
COC(=O)C1=C(c2cccc(OCc3ccccc3)c2)C[C@@H]2CC[C@H]1N2C(=O)NC1CCN(Cc2ccccc2)CC1	-1	0	51*	x	-2	x	44*
COC(=O)C(=O)N1CC2(C)CNCC(C)(C1)C2=O	-6	0	-1	0	-5	0	x
C[N+]1(C)C2CCC1CC(OC(=O)c1ccccc1)C2 (stereo not drawn)	2	5	1	4	26*	9	x	LYPLA2 conf=2
C1=C(c2c[nH]c3ccccc23)CCNC1	-2	-1	62*	-1	6	-7	63*
CCOc1cc(CN2CCN(C(=O)Cc3ccccc3)CC2)ccc1OC	1	-2	5	1	-1	8	x
Cc1nonc1OCCNc1ccc([N+](=O)[O-])c2cccnc12	7	2	0	-2	0	-1	x
O=C(c1ccccc1)N1CCC2(CC1)OCCO2	-1	2	19	2	1	6	x
CC(Cc1ccccc1)NC(=O)c1ccc(N)cc1 (stereo not drawn)	-3	0	-3	4	0	4	x
CC(Cc1ccccc1)NC(=O)C(c1ccc(N)cc1)c1ccc(N)cc1 (stereo not drawn)	2	4	50*	-3	-6	4	33
CC1=NCCc2c1[nH]c1ccccc21	-11	-4	57*	8	-5	-12	27
COc1ccc(C[C@@H]2c3cc(O)c(OC)cc3CCN2C)cc1O	-5	0	-2	4	-4	0	x
CCN(CC)C(=O)c1ccc(NC(=S)NC(=O)CCc2ccccc2)cc1	1	0	-5	1	30*	1	x	LYPLA2 conf=21
CO[C@@H]1C=CC23c4cc5c(cc4CO[C@]2(O)CN(C)[C@H]3C1)OCO5 (stereo partly drawn)	x	x	11	x	x	x	x
